From PubChem BioAssay (NCI)
This is part of a sample that, as a whole, favours compounds with a hit. Of some 83,000 tested, about 20% had one in any assay.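 Plates (96-well) were seeded with cells, treated with compound at one concentration, and incubated for 48 hours before percent growth was determined.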 Unmarked numbers belong to inactive results. Active and inactive are the calls of the source. Rule for the calls: active = growth percent below 10; inactive = the rest.

These molecules were tested on HOP-92 NSCLC (assay: NCI-60 one-dose screen, 48 h (100 = growth as untreated, 0 = no growth, -100 = all killed)). Conditions: 10 µM unless noted.

SMILES | growth
COc1cc(CNC(=O)C[C@H](C)CCC=C(C)C)ccc1OCc1cn(-c2ccc(Br)cc2)nn1 | 45.9%
N#CC1=C(c2cccs2)Nc2c(c(-c3ccccc3)nn2-c2ccccc2)C12C(=O)Nc1ccccc12 (stereo not drawn) | -13.1% (active)
N#Cc1c(-c2ccc(F)cc2)nc(SCc2ccc(F)cc2)nc1N1CCNCC1 | -64.9% (active)
COc1cc(NC(=O)CSc2nnc(-c3ccc(-c4nc5ccc(Cl)cc5[nH]4)cc3)o2)cc(OC)c1OC | 91.5%
CN(C)c1nc(NCCNS(=O)(=O)c2ccc(C(=O)/C=C/c3ccc(C(F)(F)F)cc3)cc2)nc(N2CCOCC2)n1 | 32.3%
COc1cc(CNC(=O)C[C@H](C)CCC=C(C)C)ccc1OCc1cn(-c2ccc(Cl)cc2Cl)nn1 | -3.27% (active)
O=C(N=Nc1c(O)[nH]c2ccc(Cl)cc12)c1ccc2nc(-c3ccc(Cl)cc3)[nH]c2c1 | -0.983% (active)
CC1=C(C(=O)OCc2ccccc2)C(c2ccc(N(C)C)cc2)n2c(nc3ccccc32)N1 (stereo not drawn) | 73.5%
Cn1cc(-c2cc(N)n3nc(-c4c[nH]c5ccc(F)cc45)cc3n2)c2cc(Br)cnc21 | 27.3%
CCCCC[C@@H]1C/C=C(\C)[C@@H](O)C(C)(C)C(=O)[C@@H](C)/C=C(\C)[C@@H]2C[C@H](O)C[C@](O)(CC(=O)O1)O2 | 60.4%
COc1ccc2c(c1)c(-c1cc(N)n3nc(-c4c[nH]c5ccccc45)cc3n1)cn2C | -66.7% (active)
COc1ccccc1NC(=O)N/N=C/c1c[nH]c2ccccc12 | 47.7%
CC[C@]12C=CCN3CC[C@@]4(c5ccc(OC)cc5N(C)[C@H]4[C@@](O)(C(=O)OC)[C@@H]1OC(=O)CCCC[P+](c1ccc(F)cc1)(c1ccc(F)cc1)c1ccc(F)cc1)[C@@H]32 | -12.2% (active)
Cc1ccc(Cl)cc1NC(=O)Nc1nc2ccc([N+](=O)[O-])cc2s1 | -28.6% (active)
Nc1nnc(CS(=O)(=O)c2ccccc2)s1 | 86.5%
N#CC1=C(c2cccs2)Nc2c(c(-c3ccccc3)nn2-c2ccccc2)C12C(=O)Nc1ccc(Br)cc12 (stereo not drawn) | -24.7% (active)
N#Cc1ccc(C(=O)CSc2nc3c(c(Nc4ccc(S(N)(=O)=O)cc4)n2)CCC3)cc1 | 14.1%
Cc1cccc(-c2ccccc2Oc2ccc3nnc(Cl)n3n2)c1 | 130%
COC(=O)c1cc(C(=O)CBr)n2c1ccc1c3ccccc3ccc12 | 53.2%

SMILES | growth
O=C(Cn1c(/C=C/c2ccc([N+](=O)[O-])cc2)nc2ccccc2c1=O)Nc1ccccc1 | 52.1%
CC(C)C[C@H](NC(=O)CNC(=O)C[C@H]1O[C@@H]2OC3(C)CC[C@H]4[C@H](C)CC[C@@H]([C@H]1C)[C@@]24O3)B(O)O | -18.8% (active)
COc1ccccc1/C=C/c1cccc(NC(=S)NCCCCN(C)C)c1 | -60.9% (active)
CCCn1c(NC(=O)c2cccc(C(N)=O)c2)nc2cc(CN3CCCCC3)ccc21 | 84.8%
Fc1cccc(CNc2nc(SCCN3CCOCC3)nc3c2cnn3CC(Cl)c2ccc(Br)cc2)c1 (stereo not drawn) | 20.3%
COc1ccc(NC(=O)Nc2nc3ccc([N+](=O)[O-])cc3s2)cc1 | -5.8% (active)
O=C1c2cccc3c(N4CCN(c5ccccc5)CC4)ccc(c23)C(=O)N1c1cccc(-c2nn(-c3ccccc3)cc2-c2nc3ccccc3s2)c1 | 120%
Clc1ccccc1Nc1nnc(-c2c[nH]c3ccccc23)o1 | 43.9%
Nc1nnc(-c2cncc(Br)c2)c(-c2c[nH]c3ccc(Br)cc23)n1 | 83.3%
O=C(CSc1nc2ccccc2c(=O)[nH]1)NNC(=O)c1ccccc1Cl | 100%
COc1c2c(c(Br)c3c1C(CCc1ccccc1)N(C)CC3)OCO2 (stereo not drawn) | 22.6%
Cn1cc(-c2cc3nc(-c4c[nH]c5ccccc45)cc(N)n3n2)c2ccccc21 | -29.4% (active)
O=C(/C=C1\C(=O)N(Cc2ccccc2)c2ccccc21)c1cc2ccccc2oc1=O | 87.9%
O=c1ccc(Cn2c(C(F)(F)F)cc3c(Cl)ncnc32)c[nH]1 | 78.6%
O=C1CC(c2ccc(I)cc2)OC2C=Cc3ccccc3C12 (stereo not drawn) | 101%
COC(=O)c1c(C(=O)OC)c2ccc3c4ccccc4ccc3n2c1C(=O)OC | 97.5%
O=C(N/N=C/c1occc1Br)c1[nH]c2ccc(Br)cc2c1-c1ccccc1 | -74.1% (active)
Cn1cc(-c2cc(N)n3nc(-c4c[nH]c5ccccc45)cc3n2)c2cc(Br)ccc21 | -74.5% (active)
Cc1ccc2c(c1)/C(=C/C(=O)c1cc3ccccc3oc1=O)C(=O)N2 | -4.43% (active)
